Screening results deposited in PubChem by several laboratories.
The list is not random: actives were taken first. Their share in the collection is about 3.5%.
Smad3 FoxH1 inh: Smad3/FoxH1 peptide binding inhibitors, primary screen, biochemical, TR-FRET | AID 630, 2007 | inhibition, % at 25 µM | TR-FRET Smad3/Dy647-FoxH1 peptide binding, europium anti-His | Mothers against decapentaplegic homolog 3 (Homo sapiens), P84022 | 88,000 tested, 0.29% active;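 active = compounds that reduce the energy-transfer binding signal between the protein and its labelled peptide by more than half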;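 also: 0% = Smad3 plus labelled peptide maximal FRET and 100% = peptide-only background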
ERb coact inh: inhibitors of ERβ-SRC1 coactivator interaction, primary screen, biochemical, TR-FRET, ERβ LBD, SRC-1 peptide. TR-FRET ER-beta LBD / SRC1-Cy5 peptide binding; receptor agonist-loaded with 1 µM estradiol. AID 633, 2007. 86,000 tested, 1.3% active. Estrogen receptor beta (Homo sapiens), Q92731. inhibition, % at 25.6 µM;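 active = compounds whose percent inhibition of the receptor-coactivator binding signal exceeds about 50% in the single-dose screen, limit read from the data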;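 also: 0% = receptor plus peptide wells without compound and 100% = peptide-only wells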
Target sequence (Q92731 whole entry, looked up, the tested form may be a part): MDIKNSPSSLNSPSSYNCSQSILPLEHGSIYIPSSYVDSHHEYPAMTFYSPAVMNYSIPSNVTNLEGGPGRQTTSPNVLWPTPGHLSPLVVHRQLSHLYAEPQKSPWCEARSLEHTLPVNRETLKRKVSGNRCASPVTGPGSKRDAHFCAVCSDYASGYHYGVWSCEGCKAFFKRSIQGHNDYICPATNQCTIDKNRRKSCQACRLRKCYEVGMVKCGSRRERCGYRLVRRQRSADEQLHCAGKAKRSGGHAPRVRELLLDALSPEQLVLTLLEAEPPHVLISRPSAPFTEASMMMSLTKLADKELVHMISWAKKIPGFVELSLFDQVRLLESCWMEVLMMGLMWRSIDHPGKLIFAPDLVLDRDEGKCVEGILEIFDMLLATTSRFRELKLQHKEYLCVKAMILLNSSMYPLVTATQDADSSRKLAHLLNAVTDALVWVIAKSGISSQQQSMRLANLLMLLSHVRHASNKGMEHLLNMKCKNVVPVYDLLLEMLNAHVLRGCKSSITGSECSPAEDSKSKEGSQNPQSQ
MMP13 inh: human MMP13 inhibitors, primary screen, biochemical, FRET peptide cleavage | inhibition, % at 4 µM | MMP-13 fTHP FRET cleavage, Mca fluorescence | 65,000 tested, 0.07% active | AID 570, 2006;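 active = inhibition above the mean of compound-free control plate wells plus 3 SD, cut at about 14% in these data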;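 also: 0% = DMSO wells and 100% = wells with reference MMP-13 inhibitor after basal subtraction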
MT1-MMP txn act: MT1-MMP promoter reporter activation – cell-based, luciferase luminescence, primary screen; activation factor at 10 µM; 86,000 tested, 0.16% active; HT1080 MT1-MMP promoter luciferase reporter, overnight; hits give high values; AID 750, 2007;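 active = activation factor of at least 2 for MT1-MMP transcription at 10 µM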
ERa coact inh: ERα–SRC-1 coactivator interaction inhibitors, primary screen, biochemical, TR-FRET, ERα LBD, estradiol-bound; 86,000 tested, 1.7% active; AID 629, 2007; TR-FRET ER-alpha LBD / SRC-1 peptide; inhibition, % at 25.6 µM; in the data active = inhibition above about 50%;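 also: 0% = receptor plus peptide control and 100% = peptide only without receptor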
ERa SRC1 pot: enhancers of ERα–SRC-1 coactivator binding, primary screen, biochemical, TR-FRET, ERα LBD, low estradiol. Estrogen receptor (Homo sapiens), P03372. TR-FRET ERalpha-LBD/SRC-Cy5 coactivator binding, 2 h; 100 = basal binding, no effect. coactivator binding (% of control), % at 25.6 µM. 86,000 tested, 1.3% active. AID 639, 2007; in the data active = activity above about 200%;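 also: binding measured in presence of low estradiol as agonist stimulus; 0% = peptide alone without receptor and 100% = receptor with peptide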
Starred values were filed as active, the others as inactive; [ ] = another dose, or the depositor's remark.

Results for CCn1c(=NC(=O)c2ccc(S(=O)(=O)N3CCOCC3)cc2)sc2cccc(OC)c21 ?
Smad3 FoxH1 inh: 0.9; ERb coact inh: 39.6; MMP13 inh: 0.1; MT1-MMP txn act: 0.9; ERa coact inh: 29.7; ERa SRC1 pot: 260.6*[fluorescence artefact?]

Results for CCOC(=O)c1cc2c(N)c(C(=O)c3cc(C#N)c(SC)nc3C)sc2nc1C ?
Smad3 FoxH1 inh: -6.2; ERb coact inh: 31.5; MMP13 inh: -1.7; MT1-MMP txn act: 1; ERa coact inh: 68.7*[fluorescence artefact?]; ERa SRC1 pot: 173.6

Results for Cc1cccn2cc(CNC(=O)CC3CCCC3)nc12 ?
MMP13 inh: -10.7; MT1-MMP txn act: 1

Results for CCCSc1nc2c(cnn2-c2ccc(F)cc2)c(=O)[nH]1 ?
MMP13 inh: -14.4; MT1-MMP txn act: 1.1

Results for Cc1ccc2nc(-c3ccccc3Cl)cc(C(=O)Nc3cc(C)on3)c2c1 ?
Smad3 FoxH1 inh: -2.8; ERb coact inh: 1.0; MMP13 inh: -7.3; MT1-MMP txn act: 1.1; ERa coact inh: -2.0; ERa SRC1 pot: 217.0*[fluorescence artefact?]

What do the screens show for `CN(C)c1nccc(Nc2ccccc2)c1C#N`?
Smad3 FoxH1 inh: -10.4; ERb coact inh: -11.6; MMP13 inh: -0.3; MT1-MMP txn act: 1.1; ERa coact inh: 99.2*[fluorescence artefact?]; ERa SRC1 pot: 126.2

Results for CCOC(=O)COc1ccc(S(=O)(=O)N2CCc3ccccc3C2)cc1 ?
Smad3 FoxH1 inh: -6.4; ERb coact inh: -3.9; MMP13 inh: 2.6; MT1-MMP txn act: 1; ERa coact inh: -2.8; ERa SRC1 pot: 114.6

What do the screens show for `COc1ccc(CNc2oc(Cc3cccc4ccccc34)nc2C#N)cc1`?
Smad3 FoxH1 inh: -0.9; ERb coact inh: -5.5; MMP13 inh: -4.7; MT1-MMP txn act: 1; ERa coact inh: 1.0; ERa SRC1 pot: 109.7

What do the screens show for `CCOc1ccc(C(=O)NC2CCN(S(C)(=O)=O)CC2)cc1`?
Smad3 FoxH1 inh: 1.6; ERb coact inh: 1.3; MMP13 inh: -4.4; MT1-MMP txn act: 1.2; ERa coact inh: 4.1; ERa SRC1 pot: 114.2

Results for CCCSc1nc2c(cnn2-c2ccccc2)c(=O)[nH]1 ?
Smad3 FoxH1 inh: -2.8; ERb coact inh: 13.4; MMP13 inh: -0.1; MT1-MMP txn act: 1; ERa coact inh: -5.6; ERa SRC1 pot: 201.1*

What do the screens show for `O=C(CCc1ccccc1)Nc1ccc(N2CCOCC2)cc1`?
Smad3 FoxH1 inh: 12.9; ERb coact inh: 59.1*; MMP13 inh: -9.5; MT1-MMP txn act: 1.2; ERa coact inh: 3.9; ERa SRC1 pot: 111.2

What do the screens show for `CCn1c2ccccc2c2nnc(SCC(N)=O)nc21`?
Smad3 FoxH1 inh: 4.7; ERb coact inh: -0.4; MT1-MMP txn act: 1; ERa coact inh: 1.3; ERa SRC1 pot: 113.1

Results for COc1ccc(S(=O)(=O)NC(CC(=O)NCC2CCCO2)c2ccco2)cc1 (centres undefined) ?
Smad3 FoxH1 inh: 8.1; ERb coact inh: -34.2; MMP13 inh: -8.1; MT1-MMP txn act: 0.9; ERa coact inh: -29.1; ERa SRC1 pot: 106.0

What do the screens show for `O=c1[nH]c2cc3c(cc2cc1C(c1nnnn1C1CCCCC1)N1CCSCC1)OCCO3` (centres undefined)?
Smad3 FoxH1 inh: 44.4; ERb coact inh: 34.7; MMP13 inh: -50.9; MT1-MMP txn act: 1.1; ERa coact inh: 21.2; ERa SRC1 pot: 253.6*[fluorescence artefact?]

Results for Cc1ccc(C(=O)Oc2ccc(C(=O)COC(=O)C3CC(=O)N(Cc4ccco4)C3)cc2)cc1 (centres undefined) ?
Smad3 FoxH1 inh: 5.0; ERb coact inh: 6.8; MT1-MMP txn act: 1.7; ERa coact inh: 23.5; ERa SRC1 pot: 274.1*[fluorescence artefact?]

How did Cc1cc(C)c2cc(C#N)c(N3CCCN(S(=O)(=O)c4ccccc4)CC3)nc2c1 do in these assays?
Smad3 FoxH1 inh: 4.5; ERb coact inh: 27.1; MT1-MMP txn act: 1.2; ERa coact inh: 23.8; ERa SRC1 pot: 261.6*[fluorescence artefact?]

What do the screens show for `Cc1ccc(S(=O)(=O)N2CCN(c3nc4ccccc4nc3-n3nc(C)cc3C)CC2)cc1`?
Smad3 FoxH1 inh: 1.8; ERb coact inh: -9.0; MMP13 inh: -4.1; MT1-MMP txn act: 1; ERa coact inh: 8.7; ERa SRC1 pot: 185.3

What do the screens show for `COc1ccc(-c2csc(NC(=O)c3ccco3)n2)cc1`?
Smad3 FoxH1 inh: 3.0; ERb coact inh: -11.1; MT1-MMP txn act: 1.9; ERa coact inh: -2.5; ERa SRC1 pot: 132.7

How did Cc1ccc(S(=O)(=O)NCCSc2nnnn2C)cc1 do in these assays?
Smad3 FoxH1 inh: 3.2; ERb coact inh: 75.0*[fluorescence artefact?]; MMP13 inh: 3.2; MT1-MMP txn act: 1.1; ERa coact inh: -1.3; ERa SRC1 pot: 112.3

What do the screens show for `Cc1ccc(NC(=O)c2nnn(-c3cc(C)cc(C)c3)c2N)cc1`?
Smad3 FoxH1 inh: 5.0; ERb coact inh: -7.2; MMP13 inh: -4.8; MT1-MMP txn act: 1.3; ERa coact inh: 21.5; ERa SRC1 pot: 118.9

Results for Cc1cc(NC(=O)c2ccccc2Cl)no1 ?
Smad3 FoxH1 inh: -23.7; ERb coact inh: -4.7; MT1-MMP txn act: 1.3; ERa coact inh: -1.2; ERa SRC1 pot: 102.2

Results for COc1ccc(Cl)cc1-c1nc(-c2ccc(Br)o2)no1 ?
Smad3 FoxH1 inh: -20.0; ERb coact inh: 47.5; MMP13 inh: 7.6; MT1-MMP txn act: 1.6; ERa coact inh: 58.7*[fluorescence artefact?]; ERa SRC1 pot: 277.0*[fluorescence artefact?]

How did COc1cccc2sc(=NC(=O)c3ccc(S(=O)(=O)N4CCOCC4)cc3)n(C)c12 do in these assays?
Smad3 FoxH1 inh: 16.4; ERb coact inh: 10.8; MMP13 inh: 0.1; MT1-MMP txn act: 0.9; ERa coact inh: 6.1; ERa SRC1 pot: 161.1

Results for O=C(O)c1cc(S(=O)(=O)Nc2ccc3oc(=O)sc3c2)ccc1O ?
Smad3 FoxH1 inh: -7.5; ERb coact inh: 55.3*[fluorescence artefact?]; MMP13 inh: -1.7; MT1-MMP txn act: 0.9; ERa coact inh: 42.8; ERa SRC1 pot: 59.7

Results for COc1ccc(-c2nc(Cn3c(SCc4ccc(C)cc4)nc4ccncc43)c(C)o2)cc1OC ?
Smad3 FoxH1 inh: 3.3; ERb coact inh: 35.6; ERa coact inh: 41.5; ERa SRC1 pot: 217.1*

How did C=C(C)c1ccc(C(C)(C)NC(=O)N2CCN(C)CC2)cc1 do in these assays?
Smad3 FoxH1 inh: 70.6*; ERb coact inh: 4.7; MMP13 inh: -0.6; MT1-MMP txn act: 1.2; ERa coact inh: -2.4; ERa SRC1 pot: 536.6*[fluorescence artefact?]
